PubChem BioAssay
The source made the active and inactive calls. The rule behind the calls is not given here.

Assay: blockers of DNA damage checkpoint Chk1 activation – imaging, HeLa, hydroxyurea, phospho-Chk1 antibody, percent positive cells, primary screen (AID 1186)
Settings: hydroxyurea-induced phospho-Chk1 immunofluorescence imaging, higher = more signal

Row | SMILES | z-score
1 | COc1cc(C(O)C2C=CC3C(=O)N(C)C(=O)C3N2NC(=O)OC(C)(C)C)cc(OC)c1OC (stereo not given) | 0.873 (inactive)
2 | CC(=O)NCCCC[C@@H]1NC(=O)[C@H]2C[C@@H](C(=O)NCCCCCN)[C@@H](c3cccc(OCCO)c3)N2C1=O | -1.11 (inactive)
3 | CC(C)C[C@@H]1NC(=O)[C@@]23C(=O)N[C@@H](Cc4ccccc4)C2[C@H](C)[C@@]2(C)O[C@H]2C3/C=C/C/C=C\CNC(=O)[C@@H]2CCCN2C1=O (stereo not given in full) | -0.118 (inactive)
4 | CC1C=C(CCCO)C=C(C(=O)OCCS(C)(=O)=O)C(C(=O)OCCS(C)(=O)=O)=CN1Cc1cccc(OC(F)(F)F)c1 (stereo not given) | -0.0917 (inactive)
5 | CCOC(=O)C1=CC[C@@H](c2ccccc2)N(S(=O)(=O)c2ccc(C)cc2)[C@H]1C=C(C)C | 0.213 (inactive)
6 | CC1CC/C=C\[C@H]2OC34C=CCN(c5ccc(Cl)cc5)C(=O)[C@H]3N(C(CO)C(C)C)C(=O)[C@]4(C)C2C(=O)O1 (stereo not given in full) | -0.466 (inactive)
7 | COC(=O)[C@@]1(Cc2ccc(OC)cc2)[C@H]2c3cc(C(=O)N(C)C)n(Cc4cc(C)n(C)n4)c3C[C@H]2CN1C(=O)c1ccccc1 | 0.53 (inactive)
8 | COC(=O)[C@@]1(Cc2ccccc2)[C@H]2c3cc(C(=O)N(C)C)n(Cc4ccc(O)c(OC)c4)c3C[C@H]2CN1C(=O)c1ccccc1 | 0.197 (inactive)
9 | COc1ccc(C#Cc2ccc3c(c2)[C@]2(C(=O)N3)[C@H](c3ccc(OCCO)cc3)N3[C@H](c4ccccc4)[C@H](c4ccccc4)OC(=O)[C@H]3[C@@H]2C(=O)N2CCN(c3ncccn3)CC2)cc1 | -0.246 (inactive)
10 | O=C1CSC(c2cccc([N+](=O)[O-])c2)N1c1ccccc1 (stereo not given) | 0.0304 (inactive)
